According to PubChem BioAssay AID588742 (Southern Research Specialized Biocontainment Screening …, 2011):
In all, about 1,800 compounds went through this assay and about 410 (23%) were called active. These entries were drawn from the full list. Results with a measured potency or affinity are listed apart. A number with no mark means an inactive call. How the calls were made is not given here.

Test: viability of Vero cells under compound – cytotoxicity control for flavivirus capping enzyme inhibitors (AID 588742)
Settings: cytotoxicity counter-screen; series mostly up to 40 µM; viability: at the top concentration

| SMILES | viability |
| --- | --- |
| O=C(O)CSc1cc(C(=O)c2ccccc2O)cn2c(=O)c3c4c(sc3nc12)CCCC4 | 99.5% |
| COc1ccc(O)c(C(=O)c2cc(SCC(=O)O)c3nc4sc5c(c4c(=O)n3c2)CCCC5)c1 | 104% |
| O=C(CNc1ccc2ccccc2c1)N/N=C/c1ccncc1 | 85.9% |
| CN(C)c1cccc(C(=O)OC(C(=O)Nc2ccc([N+](=O)[O-])cc2Br)c2ccccc2)c1 (stereo not given) | 96.1% |
| CC1=NN(C(=S)Nc2ccccc2)C(c2ccccc2)C1 (stereo not given) | 94.9% |
| Cc1cccc(C2C3=C(Nc4[nH]n(-c5ccccc5)c(=O)c42)c2ccccc2C3=O)c1 (stereo not given) | 89.5% |
| COc1cc(N2CCCC2)c(OC)cc1C=O | 95.6% |
| COc1ccc(S(=O)(=O)CC(=O)c2cc3cccc(C)c3oc2=O)cc1 | 99.1% |
| N#Cc1c(SC(C(=O)O)c2ccccc2)nc2c(c1-c1cccs1)CCCC2 (stereo not given) | 104% |
| CC1=NN(c2nc(-c3ccccc3)cs2)C(=O)C1 | 100% |
| COc1cc(/C=C(\C#N)C(=O)Nc2ccccc2C(=O)O)cc(Cl)c1OC | 86.9% |
| COc1ccc2nc3ccccc3nc2c1N | 90.1% |
| COc1ccc2nc3cccc(OC)c3nc2c1 | 86.4% |
| COc1cc(N=c2ssnc2Cl)c(OC)cc1Cl | 90.8% |
| O=C(O)/C(CC(=O)c1ccc(Cl)cc1)=N/Nc1ccc([N+](=O)[O-])cc1[N+](=O)[O-] | 101% |
| O=C(c1ccc(NC(=O)C(c2ccccc2)c2ccccc2)cc1)c1ccc(C(=O)O)c(C(=O)O)c1 | 101% |
| COc1ccccc1/C=C1/C(=O)N(c2ccccc2)N=C1C | 96.3% |
| CC1=NN(c2ccccc2)C(=O)/C1=C/c1cccs1 | 98.1% |
| CC(=O)CSc1nsc(SCC(C)=O)c1C#N | 96.2% |
| C=CCOc1ccccc1OCC(O)CNC(C)C (stereo not given) | 97.4% |
| O=C(CN1C(=O)/C(=C2/SC(=S)N(CCS(=O)(=O)O)C2=O)c2ccccc21)Nc1cccc(C(F)(F)F)c1 | 102% |
| Cc1oc2cc([N+](=O)[O-])c(O)c([N+](=O)[O-])c2c1C(=O)c1ccc(Br)cc1 | 95.3% |
| O=[N+]([O-])c1cc(-c2ccccc2)cc([N+](=O)[O-])c1O | 96.4% |
| CC(CNC(=O)CN1C(=O)COc2ccc(S(=O)(=O)N3CCCCC3)cc21)c1ccccc1 (stereo not given) | 108% |
| COc1ccc(-c2ccc(CCC(=O)O)o2)cc1 | 105% |

| SMILES | viability |
| --- | --- |
| COC(=O)CCC(=O)OC1(C)C(=O)C2=CN(C3CCCC3)C(c3ccc(OC)cc3)=CC2=C(Br)C1=O (stereo not given) | 101% |
| Cc1ccc(C(=O)/C=C/C(=O)O)cc1 | 105% |
| O=C(O)/C=C/C(=O)c1ccc(O)cc1 | 101% |
| O=C(O)c1[nH]c2ccccc2c1C(c1cc(Br)ccc1O)c1c(C(=O)O)[nH]c2ccccc12 | 97% |
| Cc1ccc(NCc2cccnc2)c(Br)c1 | 86.1% |
| O=C(CC(Nc1cccc(Cl)c1Cl)C(=O)O)c1ccccc1 (stereo not given) | 112% |
| COc1ccc(C(C2C(=O)CC(C)(C)CC2=O)C2C(=O)CC(C)(C)CC2=O)cc1 | 97.5% |
| CCOC(=O)c1c(C)oc2c1c(CN1CCN(C(=O)OCC)CC1)c(O)c1ccccc12 | 85.7% |
| O=C(O)CN1C(=O)C=CC1=O | 93.5% |
| CCOC(=O)c1c(NC(=O)C2C3C=CC(C3)C2C(=O)O)sc2c1CCC(CC)C2 (stereo not given) | 98.6% |
| Cc1ccc(/C=C2\SC(=S)N(C(Cc3ccccc3)C(=O)O)C2=O)cc1 (stereo not given) | 90% |
| CCOC(=O)C1=C(C)NC2=C(C(=O)C(C(=O)OCC)C(c3ccco3)C2)C1c1ccccn1 (stereo not given) | 101% |
| Cc1ccc(C(=O)N/N=C/c2ccc(-c3ccc(Br)cc3[N+](=O)[O-])o2)o1 | 92.3% |
| C=CCOc1ccc(/C=C2\SC(=S)N(C(C(=O)O)c3ccccc3)C2=O)cc1 (stereo not given) | 98.8% |
| Cc1ccc(Cn2c(=S)[nH]c3ccc(N4CCOCC4)cc3c2=O)o1 | 90% |
| C=CCn1c(=S)[nH]c2scc(-c3ccco3)c2c1=O | 105% |
| O=C(O)COc1ccccc1C=NNc1ccc([N+](=O)[O-])cc1S(=O)(=O)Nc1ccc(Cl)cc1 | 95.3% |
| Cc1ccc(NC(=S)NNc2ccc([N+](=O)[O-])cc2S(=O)(=O)Nc2ccccc2C(=O)O)cc1C | 91% |
| CC(C)COCC(O)CCC(=O)NNC(=S)Nc1ccccc1 (stereo not given) | 96% |
| Cc1ccc2ccc(C#N)cc2c1O | 97.7% |
| COc1ccccc1-c1cc(C(=O)Nc2sc3c(c2C#N)CCC(C)C3)c2ccccc2n1 (stereo not given) | 89.8% |
| COc1cc(C(c2c(C(=O)O)[nH]c3ccccc23)c2c(C(=O)O)[nH]c3ccccc23)ccc1OCc1ccccc1 | 102% |
| COc1cc(/C=C2\C(=N)N3N=C(N4CCOCC4)SC3=NC2=O)ccc1OC(=O)c1ccccc1 | 93.8% |
| Cc1cccc(N2C(=O)C(Cl)=C(N3CCOCC3)C2=O)c1 | 96.8% |
| COc1ccc(C2C=C(c3ccc(Br)cc3)Nc3nc(N4C(=O)CCC4=O)nn32)cc1 (stereo not given) | 92.4% |

| SMILES | viability |
| --- | --- |
| Cc1ccc(S(=O)(=O)Nc2ccc3ccccc3c2[N+](=O)[O-])cc1 | 98.3% |
| Cc1ccc(C)c(S(=O)(=O)Nc2ccc(O)c3ccccc23)c1 | 98.5% |
| O=C(O)c1ccc(N/N=C/c2cn(Cc3ccccc3F)c3ccccc23)cc1 | 82.6% |
| CC(/C=C1\SC(=S)N(NS(=O)(=O)c2ccc(C)cc2)C1=O)=C\c1ccccc1 | 93.5% |
| Cc1nc2ccc(NC(=O)c3cc([N+](=O)[O-])cc([N+](=O)[O-])c3Cl)cc2s1 | 109% |
| Cc1cc([N+](=O)[O-])c(C)cc1-c1ccc(/C=N/NC(=O)c2cccnc2)o1 | 93.1% |
| CN(C)c1c([N+](=O)[O-])cc(N2C(=O)C=CC2=O)cc1[N+](=O)[O-] | 100% |
| CCOc1ccc(/C=C2\SC(=S)N(NS(=O)(=O)c3ccccc3)C2=O)cc1OC | 95.8% |
| O=C(CCN1C(=O)S/C(=C/c2ccccc2)C1=O)Nc1ccc(O)c(C(=O)O)c1 | 100% |
| COc1ccc(OC)c(-n2c(-c3ccc(O)cc3O)n[nH]c2=S)c1 | 108% |
| Cc1sc(NC(=O)C2CCCCC2C(=O)O)c(C(N)=O)c1-c1ccc(C(C)C)cc1 (stereo not given) | 97.5% |
| Cc1sc(NC(=O)C2CCCCC2C(=O)O)c(C(N)=O)c1-c1ccc(C(C)(C)C)cc1 (stereo not given) | 98.8% |
| COC(=O)c1sc(-c2ccc(C(C)(C)C)cc2)cc1NC(=O)c1ccccc1C(=O)O | 84% |
| O=C(O)CN1C(=O)/C(=C\c2cc(Br)ccc2OCc2ccccc2Cl)SC1=S | 86.5% |
| Oc1cc(CNCc2ccccc2)c(O)cc1CNCc1ccccc1 | 91.2% |
| O=C(O)CN1C(=O)/C(=C\c2cccc(OCc3ccc(Cl)cc3)c2)SC1=S | 89.3% |
| O=[N+]([O-])c1ccc(N/N=C2/CCCCC2c2ccccn2)c([N+](=O)[O-])c1 (stereo not given) | 91.9% |
| CCCc1nc2nc(C)c(NS(=O)(=O)c3ccc(C4CCCCC4)cc3)c(=O)n2[nH]1 | 103% |
| COc1ccc(OC)c(N2C(=O)C(Cl)=C(N3CCOCC3)C2=O)c1 | 110% |
| COc1ccc(Cl)cc1/C=C1/C(=O)ON=C1C | 93.8% |
| CN1c2ccccc2C(C)(C)C12C=Nc1c(ccc3ccccc13)O2 (stereo not given) | 92.2% |
| O=C(COC(=O)c1ccc(NS(=O)(=O)c2cccs2)cc1O)NC1CCCCC1 | 87.3% |
| O=C1CCCc2cc(S(=O)(=O)N3CCC(C(=O)NCc4ccccc4)CC3)ccc2N1 | 96.7% |
| COC/C=C/C1=CC2=CC(=O)C(C)(OC(=O)c3cnc4ccccc4n3)C(=O)C2=CN1C1CC1 (stereo not given) | 93.5% |
| C=CCN1C=C2C(=O)C(C)(OC(=O)c3cnc4ccccc4n3)C(=O)C=C2C=C1/C=C/COC (stereo not given) | 107% |

| SMILES | viability |
| --- | --- |
| CCc1ccccc1N1C(=O)C(Cl)=C(N2CCOCC2)C1=O | 89.8% |
| Cc1ccccc1N1C(=O)C(Cl)=C(N2CCOCC2)C1=O | 90.7% |
| Cc1ccc(Nc2cc(C)c(O)c(C)c2)cc1 | 92.6% |
| Cc1ccc(S(=O)(=O)Nc2nc3ccccc3nc2NCc2ccco2)cc1 | 105% |
| CC(C)C[C@H]1CN=C(Nc2ccccc2)N1CC(C)C | 96.1% |
| Cc1ccc(OCC(=O)c2ccc(Cl)s2)c([N+](=O)[O-])n1 | 95.8% |
| CCOc1ccc2c(c1)C(C)=CC(C)(C)N2C(=O)Nc1ccccc1 | 99.6% |
| O=c1[nH]c(/C=C/c2cccc([N+](=O)[O-])c2)c([N+](=O)[O-])c(=O)[nH]1 | 103% |
| CN1C(=O)/C(=C/c2cccc([N+](=O)[O-])c2)C(=O)N1c1ccccc1 | 99.7% |
| Cc1cc(C)cc(NC(=S)N(Cc2ccc(Cl)cc2)Cc2ccc(C(=O)O)cc2)c1 | 86.2% |
| CSC1=C(C#N)C(=O)NC(c2ccccc2O)S1 (stereo not given) | 102% |
| Cc1ccc(OCc2ccc(C(=O)Nc3nccs3)o2)cc1C | 103% |
| CCn1c(C)[n+](CCCS(=O)(=O)[O-])c2cc(Cl)c(Cl)cc21 | 106% |
| O=S(=O)(O)c1cccc2cccc(Nc3ccccc3)c12 | 93.8% |
| COc1ccc(/C=C2/SC(=S)N(NS(=O)(=O)c3ccc(C)cc3)C2=O)cc1 | 96.9% |
| CCC(COC)Oc1cc(NCc2ccccc2)c2ncn(C(C)C)c2c1 (stereo not given) | 85.8% |
| CCCCC1=CC2=C(c3ccco3)C(=O)C(C)(OC(=O)c3ccc(OC)cc3)C(=O)C2=CN1CC1CC1 (stereo not given) | 83.4% |
| Cc1cc(SCC(=O)c2cccc([N+](=O)[O-])c2)nc(=O)[nH]1 | 97.7% |
| O=c1nc(/C=C/c2cc([N+](=O)[O-])ccc2Cl)cc(C(F)(F)F)[nH]1 | 103% [at 20 µM] |
| Cc1[nH]n(-c2ccccc2)c(=O)c1C(c1cccc([N+](=O)[O-])c1)c1c(C)[nH]n(-c2ccccc2)c1=O | 85.4% |
| Cc1ccc(S(=O)(=O)NN2C(=O)/C(=C/c3cccs3)SC2=S)cc1 | 98.3% |
| CC1=NN(c2ccccc2)C(=O)C1=Cc1ccccc1 | 104% |
| COc1cc(NC(=O)c2ccco2)c(OC)cc1NC(=O)CCC(=O)Nc1cc(C)ccc1C | 101% |
| COc1cc(/C=C2/SC(=S)N(CC(=O)O)C2=O)ccc1OCC(=O)Nc1ccc(C)c(C)c1 | 97.2% |
| CCOC(=O)/C(=C\c1cn(C)c2ccccc12)[N+](=O)[O-] | 95.5% |
